Data published in PubChem BioAssay (NCI).
Compounds without any hit were thinned out: in the full panel of roughly 83,000, 20% have a hit.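 Note: values are percent growth. 100 is the growth of untreated cells, values between 100 and 0 indicate rising inhibition; between -100 and 0 indicates cell death.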 Calls of active or inactive are those of the source. How the source made its calls: active means growth percent below 10; inactive means the rest.

test system: DU-145 prostate; experiment: NCI-60 one-dose screen, 48 h (100 = growth as untreated, 0 = no growth, -100 = all killed); details: 10 µM unless noted

SMILES | growth
O=C1C(Cl)=C(NCCCN2CCOCC2)C(=O)c2ccccc21 | 126% (inactive)
COC(=O)c1cc(-c2ccc(C)cc2)n(C(=O)CSc2nc3sc(C(N)=O)c(C)c3c(=O)n2Cc2ccccc2)n1 | 102% (inactive)
COc1cccc(OC)c1OC(=O)c1ccccc1 | 119% (inactive)
Oc1ccc2ccccc2c1C1NN=C(c2ccccc2)S1 (stereo unspecified) | 21.1% (inactive)
CCCCC/C=C\C/C=C/CCCCCCCCNC(=O)Nc1ccc([N+](=O)[O-])cc1 | 47.3% (inactive)
Clc1ccc(Nc2ccnc(N3CCN(c4ccnc5cc(Cl)ccc45)CC3)n2)cc1 | 78.2% (inactive)
Cc1ccc(S(=O)(=O)N(c2ccc(Cl)cc2)c2ccc(Br)cc2C(=O)O)cc1 | 117% (inactive)
CCN1CCN(C(=S)SCC(=O)Nc2nc3ccc(OC)cc3s2)CC1 | 106% (inactive)
Cn1c2ccccc2c2nn(Cc3ccccc3)c(=O)nc21 | 113% (inactive)
Clc1ccc2c(N3CCN(c4ccnc(NC5CCCCC5)n4)CC3)ccnc2c1 | 62.4% (inactive)
Cn1c2ccccc2c2nn(C(=O)c3ccccc3)c(=O)nc21 | 118% (inactive)
COc1ccc(OC2=C(C#N)C(=N)N3c4ccccc4Sc4ccccc4C3N2)cc1 (stereo unspecified) | 99.7% (inactive)
NC(=S)N/N=C1\c2ccccc2-c2c(F)c(F)c(F)c(F)c21 | 81.7% (inactive)
NC(=O)c1cc(I)ccc1NC(=O)COc1ccc(Cl)cc1Cl | 111% (inactive)
CCC12CCC3c4ccc(O)cc4CCC3C1CC(O)C2O (stereo unspecified) | 103% (inactive)
O=C1NC(=O)C(CSc2ccccc2)(c2ccccc2)N1 (stereo unspecified) | 123% (inactive)
